Compound activity deposited in PubChem by several laboratories.
Sampled rows, rich in hits. Any-hit rate of the full collection: about 1.4%.
H9c2 protect = protects H9c2 cardiomyocytes from peroxide injury; actives 0.63% (n = 360,000); protection from H2O2 cell death, % at 20 µM; H2O2 injury protection, ATPLite, 2 h;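 active = compounds giving at least 50% protection of heart cells from peroxide-induced death in the single-dose screen, raw or plate-pattern-corrected value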;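 note: 0% = DMSO wells with peroxide and 100% = DMSO wells without peroxide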
Yeast superoxide = yeast age-related superoxide inhibition as caloric restriction mimetic; S. cerevisiae aged cells, superoxide DHE fluorescence; stronger effect = lower value; superoxide response (% of plate mean), % at 10 µM; actives 0.18% (n = 330,000); AID 2690;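 active = superoxide response under a set limit, about three screen SD below normal, cut at about 65% in these data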;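 note: yeast aged for seven days with compound at 30 °C before DHE staining; 100% = average MFI of all compound-treated wells on the plate with controls excluded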
p-CIP stab down = lowers stability of the mouse p/CIP coactivator protein. AID 1984. actives 0.01% (n = 290,000). F442A p/CIP-EGFP cells, EGFP fluorescence, 16 h. decrease of EGFP signal, % at 10 µM. Q05BA5;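 active = EGFP signal decrease of at least 30% at 10 µM or well 3 SD below plate mean, unless failing retest; inactive = the rest, including hits failing retest or dose response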
HSV replic up = increases HSV replication in cells | HSV replication augmentation in cells, fold increase | maximum fold increase | actives 0.005% (n = 220,000) | AID 1956; in the data active = maximum fold increase above about 1.5; inconclusive = no clear call, values can overlap the other calls; tested in PC3 cells
beta cell repl = induces beta-cell replication in MIN6 cells. actives 0.29% (n = 330,000). proliferation, % at 10 µM. MIN6 cells proliferation, ATPlite luminescence, 48 h; cells starved in 0.2% serum; 100% = growth in 10% serum;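 active = compounds whose signal lies at least 3.5 SD above the mean of all wells on their plate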;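 note: 0% = DMSO-treated cells in low-serum medium and 100% = 10% serum control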
V-ATPase pH = regulators of yeast V-ATPase proton transport. S. cerevisiae, pHLuorin cytosolic pH fluorescence. response, % at 10 µM. actives 0.37% (n = 350,000). AID 504577; in the data active = response mostly above about 7.3%, no sharp cut-off; inactive = mostly below about 5.4%; note: actives read high
* marks the source's active call; other numbers are inactive results; i = inactive; ? = inconclusive; nt = no result given.

SMILES	H9c2 protect	Yeast superoxide	p-CIP stab down	HSV replic up	beta cell repl	V-ATPase pH
O=C(Oc1ccc(C(=S)N2CCCCC2)cc1)c1ccccc1F	-3	93	0	i	-3	-1
O=C(CCC(=O)Nc1ccc(F)cc1)N/N=C/c1cc([N+](=O)[O-])ccc1O	49	100	-5	i	-4	0
CCC(=O)N1CCc2cc(Br)cc(S(=O)(=O)NCC3CCCO3)c21 (configuration not stated)	-1	103	-1	i	2	14*
O=C(C[C@@H]1C/C=C\CCC(=O)OC[C@H](Cc2ccccc2)NC1=O)N[C@@H](CO)Cc1ccccc1	-5	88	nt	nt	0	1
O=C(CCSc1ccc(F)cc1)NNC(=O)c1ccc([N+](=O)[O-])cc1	2	152	nt	nt	-2	1
C/C(=N\NC(=O)c1cc(-c2cccnc2)nc2ccccc12)c1ccccc1O	60*	91	-6	i	-4	3
COc1ccc(S(=O)(=O)NCC(c2ccc(C)cc2)N2CCN(C)CC2)cc1 (configuration not stated)	22	99	nt	nt	-4	2
CCOc1ccc(C(=O)C(CCC(CN(C)C)C(=O)c2ccc(OCC)cc2)CN(C)C)cc1 (configuration not stated)	-29	nt	7	i	nt	9.6*
O=C(Oc1ccc(Cl)c2cccnc12)c1cccc([N+](=O)[O-])c1	64*	99	-6	i	-7	-1
Cc1cc(C=O)c(C)n1-c1cc(C(F)(F)F)ccc1N1CCOCC1	138*	108	-25	nt	0	2
O=C1/C(=C\c2cc(Cl)c(O)c(Cl)c2)SC(=S)N1Cc1ccccc1	-17	109	-610	nt	nt	97*
Cc1ccc(CNC(=O)Cn2cnc(S(=O)(=O)N3CCC(C)CC3)c2)o1	1	102	10	nt	3	-3
CC1CC(=Cc2ccc(N)cc2)C(=O)O1 (configuration not stated)	0	nt	nt	nt	nt	0
COC(=O)C1Cc2ccccc2CN1C(=O)CCl (configuration not stated)	-10	109	-3	i	-6	-4
COc1ccc(-c2cc(=O)oc3c(C)c(O)ccc23)cc1	34	95	5	nt	-1	-1
COC(=O)C(NNc1ccccc1C)(NC(=O)c1ccc(F)cc1)C(F)(F)F (configuration not stated)	2	87	3	i	-3	8.7*
NC(=O)c1cc(S(=O)(=O)NCCc2ccccc2)cs1	-4	83	5	nt	1	2
CC(=O)Oc1c(-c2ccc(Br)o2)oc2ccccc2c1=O	58*	99	-16	nt	-4	0
Cc1[nH]n(-c2ccccc2)c(=O)c1/C=N/NC(=O)COc1ccccc1[N+](=O)[O-]	62*	121	-8	i	1	1
CC1=NCC(C)c2ccccc21 (configuration not stated)	10	nt	nt	nt	nt	-1
COc1ccc(NC(=O)C2CC(=O)N=C(N)S2)cc1 (configuration not stated)	1	100	-11	i	-2	7
N#C/C(=C\c1ccc([N+](=O)[O-])o1)c1nc2ccccc2[nH]1	nt	108	-245	nt	-6	nt
O=C1OCCN1C(=O)[C@H]1[C@H](c2ccc([N+](=O)[O-])cc2)C(c2ccccc2)=NN1c1ccc(Br)cc1	55*	95	nt	nt	nt	-1
C/C(CC(=O)Nc1ccc(F)cc1)=N\NC(=O)Cc1csc(N)n1	2	64*	5	i	-1	2
COc1ccccc1/C=C\C(=O)NCC(=O)N/N=C/c1cccc(OC)c1O	72*	113	-9	nt	-5	2
SMILES	H9c2 protect	Yeast superoxide	p-CIP stab down	HSV replic up	beta cell repl	V-ATPase pH
Oc1c(Cl)cc(Cl)cc1C=Nc1ccc2c(c1)OCCO2	72*	100	-8	i	-3	-4
COc1ccccc1-c1cc2nc(-c3ccccc3)cc(N3CCN(C(=O)c4ccco4)CC3)n2n1	55*	nt	nt	nt	nt	1
NC(=O)N=Nc1c2[nH]c3ccccc3nc-2c2ccccc12	60*	94	-17	i	-4	1
CCC1CCCCN1CC(=O)c1c(C)[nH]c2cc(C)ccc12 (configuration not stated)	-6	102	29	nt	-2	-1
COc1cc2nc(Nc3ccc(C)c(C)c3)nc(N)c2cc1OC	-3	97	-13	nt	-7	0
OC(c1cccnc1)c1nc(-c2ccc3c(c2)OCO3)cs1 (configuration not stated)	-1	nt	nt	nt	nt	nt
CN1CCN(c2ccccc2NC(=O)c2ccc(-c3cccc([N+](=O)[O-])c3)o2)CC1	77*	93	-7	i	nt	2
CCOC(=O)C(C(=O)OCC)C(C(=O)OCC)N1CCOCC1 (configuration not stated)	-37	103	-9	i	-5	12*
C=CCn1c(SCC(=O)NCCO)nc2sc(C)c(C)c2c1=O	4	98	0	i	13*	-1
Cc1ccc(NCC(=O)N=Nc2c(O)[nH]c3ccc([N+](=O)[O-])cc23)cc1	nt	119	7	i	-5	nt
COc1cc(-c2cc(C(=O)Nc3cccc(C(C)=O)c3)c3ccccc3n2)cc(OC)c1OC	55*	102	-12	nt	-3	-2
O=C(CCCSc1nc2sc3c(c2c(=O)[nH]1)CCC3)NCCO	88*	107	-6	i	-2	-2
Cc1ccc2cc(C3C(C#N)=C(N)Oc4c3ccc3cccnc43)c(=O)[nH]c2c1 (configuration not stated)	70*	142	4	i	-6	-4
CCOc1ccc(S(=O)(=O)N2CCC(C(=O)NC3CCCCC3)CC2)cc1	-2	90	-13	nt	-3	2
Cc1c(-c2ccc(Cl)cc2)[n+](=O)c2c(n1[O-])CCCC2	-2	104	-4	i	-1	4
CCOc1ccc(CCn2c(-c3ccco3)nc3ccccc3c2=O)cc1OCC	104*	97	-13	i	4	2
Cc1ccc(C(C)NC(=O)CSc2ccc(S(=O)(=O)N3CCOCC3)cn2)cc1C (configuration not stated)	-7	92	nt	nt	nt	-1
CCOc1ccc(N(Cc2cc3cc(C)ccc3[nH]c2=O)S(=O)(=O)c2ccccc2)cc1	8	85	-48	nt	-5	-2
O=C(N/N=C/c1c(O)n(-c2ccccc2Cl)c(=O)c2ccccc12)C1COc2ccccc2O1 (configuration not stated)	68*	76	-4	i	-2	-7
CCOC(=O)c1cnn(-c2nc(OCC)cc(OCC)n2)c1C	-2	95	0	i	3	-5
C/C(CC(=O)Nc1ccc(Br)cc1)=N\NC(=O)Cc1csc(N)n1	-2	nt	3	i	nt	-2
CSCCC(NC(=O)c1ccc([N+](=O)[O-])cc1Cl)C(=O)OC1CCCCC1=O (configuration not stated)	-7	107	-14	nt	-1	0
COc1ccc(N(C(=O)c2snc(C(N)=O)c2N)C(C(=O)NC2CCCC2)c2cc(OC)ccc2OC)cc1 (configuration not stated)	1	96	1	nt	-1	-1
Cc1cc(=O)oc2c(C)c(OCC(=O)NCCCN3CCOCC3)ccc12	4	88	4	nt	-1	-2
